Measurements taken from PubChem BioAssay (NCI).
The panel holds about 83,000 compounds, 20% with a hit somewhere; the sample as a whole holds those more often.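 Assay: single dose, 48 h. Readout: percent growth (0 = no net growth; negative = cell death). Active: <10.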 Activity calls are given as the source filed them.

Experiments:
Assay in all cases: NCI-60 one-dose screen, 48 h (100 = growth as untreated, 0 = no growth, -100 = all killed)
Conditions in all cases: 10 µM unless noted
[1] = system: SR leukemia
[2] = system: RPMI-8226 leukemia
[3] = system: OVCAR-8 ovarian
[4] = system: OVCAR-5 ovarian
[5] = system: OVCAR-4 ovarian
[6] = system: SK-OV-3 ovarian
[7] = system: IGROV1 ovarian
[8] = system: OVCAR-3 ovarian
[9] = system: HS 578T breast
[10] = system: NCI/ADR-RES ovarian

Measured: growth

CCc1cccc(C)c1NC(=O)c1sc2nc3c(cc2c1N)C(=O)CCC3
inactive: [3] 27.9% | [4] 29.2% | [5] 76.3% | [6] 10.4% | [7] 30.7% | [9] 24.8%
active: [1] 2.24% | [2] 9.64% | [8] -26% | [10] 8.17%

COc1ccc(C2CC(c3cccs3)=NN2c2ccc(S(=O)(=O)NC(=O)Nc3ccc(C)cc3)cc2)cc1 (stereo not given)
inactive: [1] 84.7% | [2] 83.4% | [3] 99.8% | [4] 115% | [5] 106% | [6] 78.3% | [7] 108% | [8] 98.2% | [9] 96% | [10] 103%

CC(C)CCN(CCCNc1c2c(nc3ccccc13)CCCC2)CCC(C)C
active: [1] 5.77%
inactive: [2] 56.4% | [3] 91.1% | [4] 83.6% | [5] 66.3% | [6] 94.3% | [7] 81.8% | [8] 93.9% | [9] 87.6% | [10] 87.8%

CCCCCCCN(CCCCCCC)C(=N)c1ccc(OC)c2ccccc12
active: [1] -48.6% | [2] -48.8% | [3] -66.3% | [4] -82.4% | [5] -98% | [6] -68.2% | [7] -73.5% | [8] -94.6% | [9] -60.6% | [10] -75.7%

COc1ccc(NC(=S)/N=c2\oc3c(OC)cccc3cc2-c2cc3ccccc3[nH]2)cc1
inactive: [1] 103% | [2] 105% | [3] 54.8% | [4] 91.5% | [5] 56.4% | [6] 69.4% | [7] 63.1% | [8] 79.7% | [9] 36.4% | [10] 56.7%

COc1cccc(-n2cc(-c3nc(Cl)c4ccccc4n3)nn2)c1
inactive: [1] 97.9% | [2] 97.7% | [3] 109% | [4] 109% | [5] 98.7% | [6] 117% | [7] 96.5% | [8] 105% | [9] 110% | [10] 97.4%

CC1=CNNc2c3ncnc-3ncn21
inactive: [1] 97.4% | [2] 103% | [3] 107% | [4] 101% | [5] 111% | [6] 103% | [7] 108% | [8] 105% | [9] 110% | [10] 105%

Clc1ccc([I+]c2ccc(Cl)cc2Cl)c(Cl)c1
inactive: [1] 22.8% | [6] 96.7% | [7] 39.7% | [9] 79% | [10] 79.4%
active: [2] -25.7% | [3] -1.2% | [4] -25.9% | [5] 0.221% | [8] -75.5%

CC(C)CCC[C@@H](C)[C@H]1CC[C@H]2[C@@H]3CC[C@H]4C/C(=N/O)CC[C@]4(C)[C@H]3CC[C@]12C
inactive: [1] 99.6% | [2] 101% | [3] 96.8% | [4] 112% | [5] 119% | [6] 104% | [7] 111% | [8] 113% | [9] 101% | [10] 111%

O=S(=O)(NCCCNc1nccc(-c2c(-c3ccccc3)nc3sccn23)n1)c1ccc(F)cc1
inactive: [1] 34.6% | [2] 38.8% | [3] 26.2% | [4] 111% | [5] 36.2% | [6] 59.1% | [7] 32.9% | [8] 49.6% | [9] 72% | [10] 22.4%

CCN(CC)CCSc1c2ccc(Cl)cc2nc2ccc(OC)cc12
inactive: [1] 12.1% | [2] 72.7% | [3] 88.5% | [4] 103% | [5] 81% | [6] 86.5% | [7] 98.1% | [8] 24.5% | [9] 108% | [10] 105%

CC(=O)Nc1ccc(S(=O)(=O)N2C(=O)CCC2C(=O)Nc2ccc(Br)cc2)cc1 (stereo not given)
inactive: [1] 16.9% | [2] 10.1% | [3] 47.5% | [4] 77.5% | [5] 25.5% | [6] 69.2% | [7] 37.4% | [8] 24.4% | [9] 56.6% | [10] 41.8%

O=[N+]([O-])c1ccc(S(=O)(=O)N2CCN(c3ccnc4cc(Cl)ccc34)CC2)c([N+](=O)[O-])c1
inactive: [2] 25.7% | [3] 97.1% | [4] 106% | [5] 95.3% | [6] 105% | [7] 99.5% | [8] 93% | [9] 89.1% | [10] 95.5%
active: [1] 3.12%

O=C(Nc1cc(C(F)(F)F)cc(C(F)(F)F)c1)Nc1ccc(OCc2nnc(-c3ccc(Cl)cc3)o2)c(F)c1
active: [1] 0.985% | [2] 3.52% | [4] -5.15% | [6] 5.55% | [10] 4.95%
inactive: [3] 10.6% | [5] 24% | [7] 32.7% | [8] 16% | [9] 28.1%

Cc1cc(NC(=O)COC(=O)c2sc3cc(F)ccc3c2Cl)no1
inactive: [1] 108% | [2] 114% | [3] 112% | [4] 100% | [5] 105% | [6] 111% | [8] 120% | [9] 123% | [10] 107%
active: [7] -31.8%

COc1ccc(NC(=O)c2cc3ccccc3nc2Nc2cc(OC)c(OC)c(OC)c2)cc1
inactive: [1] 56.6% | [2] 35.5% | [3] 41.9% | [4] 92.4% | [5] 58.1% | [6] 91.7% | [7] 87% | [8] 48% | [9] 79% | [10] 43.2%

O=S(=O)(NCCNc1cc(-c2cn(-c3ccccc3)nc2-c2ccccc2)ccn1)c1ccc(F)cc1
inactive: [1] 79.3% | [2] 72.5% | [3] 83% | [4] 106% | [5] 85.6% | [6] 92.1% | [7] 98% | [8] 94.7% | [9] 87.3% | [10] 81.3%

Clc1ccc(-c2nc(-c3ccco3)cn3ccnc23)cc1
active: [6] -14.7%
inactive: [1] 63.4% | [2] 52.9% | [3] 49.8% | [4] 87.9% | [5] 41.3% | [7] 40.7% | [8] 50.7% | [9] 74% | [10] 70.1%

O=S(=O)(NCCNc1cc(-c2cn(-c3ccccc3)nc2-c2ccccc2)ccn1)c1cccc2ccccc12
inactive: [1] 56% | [2] 38.7% | [3] 56% | [4] 74.4% | [5] 49.1% | [6] 66.3% | [7] 63.1% | [8] 59.5% | [9] 56.3% | [10] 43.8%

c1ccc2c(c1)Oc1ccccc1C2C1c2ccccc2Oc2ccccc21
inactive: [1] 86.3% | [2] 103% | [3] 101% | [4] 89.7% | [5] 84% | [6] 105% | [7] 91.5% | [8] 98.4% | [9] 99.6% | [10] 95.3%

COc1ccc(C(=O)c2cc(OC)c(OC)c(OC)c2)cc1/C=C/C(=O)c1ccc(O)cc1
inactive: [1] 10.6% | [3] 22.3% | [4] 69.5% | [5] 43.6% | [6] 18.5% | [7] 45.9% | [9] 43.4% | [10] 16.2%
active: [2] 9.18% | [8] -10.5%

O=C(O)C(Cc1ccccc1)N1C(=O)/C(=C/C(Cl)=C/c2ccc([N+](=O)[O-])cc2)SC1=S (stereo not given)
inactive: [3] 12.1% | [4] 137% | [6] 83.4% | [7] 36.3% | [8] 10.7% | [9] 44.6% | [10] 68.7%
active: [1] 5.32% | [2] -6.22% | [5] 7.24%

COc1cccc(-c2nc3sccn3c2-c2ccnc(NCCNS(=O)(=O)c3ccccc3)n2)c1
inactive: [1] 70.3% | [2] 49.5% | [3] 49.2% | [4] 124% | [5] 57.4% | [6] 79.9% | [7] 63.2% | [8] 68.3% | [9] 107% | [10] 47.1%

CC(C)N(Cc1ccc(CN(C(=O)CCl)C(C)C)cc1)C(=O)CCl
inactive: [5] 26.4% | [6] 49.7% | [9] 59.3%
active: [1] 8.59% | [2] 1.57% | [3] -12.9% | [4] 4.12% | [7] -49.3% | [8] -76.1% | [10] 4.6%

CC(C)(C)OC(=O)N[C@@H](Cc1ccccc1)C(=O)N(Cc1ccccc1)C1(C(=O)NCc2ccccc2)CCN(Cc2ccccc2)CC1
inactive: [2] 22.8% | [3] 22.6% | [4] 31.1% | [5] 24.2% | [6] 69.9% | [7] 59.1% | [8] 48.5% | [9] 71.5% | [10] 12.1%
active: [1] -0.167%

C=CCOc1cccc(/C=C/C(=O)c2sc(Nc3cccnc3)nc2C)c1
inactive: [1] 42.4% | [2] 23.1% | [3] 52.6% | [4] 108% | [5] 69.5% | [6] 88.5% | [7] 62.9% | [8] 14.9% | [9] 99.9% | [10] 50.2%

CCOP(=O)(CCN1CCN(CCCCCOc2cc3c(cc2OC)C(=O)N2CCC[C@H]2C=N3)CC1)OCC
inactive: [1] 28.7% | [3] 83.4% | [4] 106% | [5] 87.8% | [6] 118% | [8] 119% | [9] 84.5% | [10] 88.5%
active: [2] -10.5% | [7] -26%
